# Assay outcomes from PubChem.
# A selection: hits, their analogues and other compounds. The true share with any hit is near 6.2%.
# ATXN2 expr inh – inhibitors of ATXN2 expression; Potency, µM (series often up to 57 µM), without a hit: at the highest dose activity change, negative = inhibition, usual class: inhibitors; AID 1745845; 0.72% of 360,000 active; HEK-293 ATXN2-luciferase reporter, luminescence, 24 h; also: % is scaled to controls: 0 for no effect and ±100 for the full control effect; nearly all actives have a fitted effect of over 55% in size
#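 ATXN2-luciferase reporter cells (luciferase flanked by upstream and downstream ATXN2 gene portions) were treated 24 h at 37 °C with compounds at up to 57 uM. SteadyGlo luminescence gave expression; GF-AFC fluorescence gave viability.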
# KB-V1 cytotox – kills drug-selected multidrug resistant KB-V1 cells | KB-V1 MDR cells viability, CellTiter-Glo, 72 h | Potency, µM (top dose mostly 46.1 µM), hits mostly cytotoxic | 3.4% of 400,000 active; also: % is scaled to controls: 0 for no effect and ±100 for the full control effect; nearly all actives have a fitted effect of over 60% in size
#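 Potencies derive from concentration-effect curves fitted to normalized luminescence (CellTiter-Glo) of KB-V1 cells treated for 72 h at 37 degrees C in phenol-red-free DMEM containing 10% FBS.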
# HT1080 IDH1KD tx – kills HT-1080 cells with IDH1 knockdown; Potency, µM (series often up to 46.1 µM), inactives show at the top dose activity, negative = toxicity, actives largely listed as cytotoxic; HT-1080 IDH1 knockdown viability, ATP luminescence, 48 h; 2% of 360,000 active;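 also: 0% = DMSO wells and -100% = cell-free medium wells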
#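 Knockdown cells (IDH1KD HT-1080) received compounds 2 h after plating at 750 cells/well and were kept 48 h at 37 °C in 5% FBS RPMI. A CellTiter-Glo luminescence read gave % activity for curve fitting.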
# HT1080-NT tox – kills 2HG-producing HT-1080-NT fibrosarcoma cells. HT-1080-NT fibrosarcoma viability, CellTiter-Glo ATP luminescence, 48 h. Potency, µM (titrated, usually from 46.1 µM), for the others: at the top dose activity, negative = less viability, actives largely listed as cytotoxic. 1.6% of 360,000 active;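 also: NT is the 2HG producing partner of a matched IDH1 knockdown line; 0% = DMSO-treated cells and -100% = media-only wells without cells; nearly all actives have a fitted effect of over 55% in size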
#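 A 48-hour cytotoxicity screen used HT-1080-NT cells plated 2 hours before compound delivery. ATP-based CellTiter-Glo luminescence measured viability, normalized to DMSO and no-cell controls.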
# ATXN viability – cell viability loss in ATXN counter-screen; S2 cells (HEK-293 line with an ATXN2-luciferase reporter) viability, CellTiter-Fluor protease fluorescence, 24 h; Potency, µM (highest dose often 56.7 µM), hits mostly cytotoxic; 0.49% of 400,000 active; also: nearly all actives have a fitted effect of over 40% in size
# KB-3-1 tox – KB-3-1 parental cell cytotoxicity | KB-3-1 viability, CellTiter-Glo ATP luminescence, 72 h | Potency, µM (top dose mostly 46.1 µM), hits mostly cytotoxic | 1.4% of 400,000 active; also: % is scaled to controls: 0 for no effect and ±100 for the full control effect; nearly all actives have a fitted effect of over 60% in size
#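 Parental KB-3-1 adenocarcinoma cells in phenol-red-free DMEM with 10% FBS were pin-treated with compounds at several concentrations, incubated 72 h at 37 °C, and viability read by CellTiter-Glo luminescence; concentration-effect curves were fitted after normalization.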
# Starred values were filed as active, the others as inactive; i = inactive; u = inconclusive; x = no result shown; ! = not confirmed by another sample; [ ] = another dose, or the depositor's remark. Calls follow the shape of the dose curve; as a rule, active = well fitted curve in the direction sought with a large enough effect; inconclusive = small, poorly fitted or top-dose-only effect, or another doubt; inactive = no such curve, though single readings can be large; an effect the other way counts as inactive or inconclusive. Potency is read from the fitted curve at half-maximal effect.
SMILES,ATXN2 expr inh,KB-V1 cytotox,HT1080 IDH1KD tx,HT1080-NT tox,ATXN viability,KB-3-1 tox
COc1ccc(CNC(=O)c2cccc3c(-c4cnn(C)c4)coc23)cc1OC,u,i,u,23.1µM*,i,i
CCOCCCNC(=O)CN1C(=O)/C(=C\c2ccc(C)cc2)Sc2ccccc21,-2.3%,4.61µM*,1.6%,2.0%,i,i
CCOC(=O)c1ccc(NC(=O)N2CCN(Cc3cccc(F)c3)CC2)cc1,21.5%,18.4µM*,u,-27.9%,i,i
O=C(Nc1ccc2ccccc2c1)Nc1nnc(C2CCCCC2)s1,x,u,x,x,x,i
CCOC(=O)/C(=C\c1cccc(O)c1)c1nc2sc(C)c(C)c2c(=O)[nH]1,15.8µM*,u,u,u,u,u
C[C@@H]1CN([C@H](C)CO)C(=O)CCCn2nncc2CO[C@@H]1CN(C)S(=O)(=O)c1ccc(Cl)cc1,-4.8%,i,-8.8%,-17.5%,i,i
COc1ccc(OC)c(NC(=O)c2cc3n(n2)C(C(F)(F)F)CC(c2ccc4c(c2)OCO4)N3)c1 (configuration not stated),u,11.6µM*,u,u,i,u
CCOc1cc(C(=S)N2CCOCC2)ccc1OS(=O)(=O)c1ccccc1,-11.5%,2.31µM*,-4.0%,0.4%,u,i
COc1cccc(CNC(=O)CCn2cccn2)c1,11.7%,i,x,x,i,i
COc1ccc(/C(O)=C/C(=O)C(=O)Nc2c(C)n(C)n(-c3ccccc3)c2=O)cc1,3.2%,16.4µM*,0.0%,-24.0%,i,i
Cc1[nH]c2ccccc2c1C(c1ccccn1)N1CCCC1 (configuration not stated),34.8%,i,6.0%,7.8%,i,i
CCS(=O)(=O)Nc1ccc(C2=NN(C(=S)Nc3ccccc3)C(c3ccco3)C2)cc1 (configuration not stated),23.2%,13µM*,u,-23.7%,u,i
CCOC(=O)[C@H](CCc1ccccc1)N[C@H]1CCc2ccccc2N(CC(=O)O)C1=O,24.3µM*!,i,-1.3%,19.0%,35.5µM*!,i
C=CC[C@@H](CC(=O)N(CCO)Cc1ccccc1)C(=O)N[C@@H](C)COC(=O)[C@@H](CC=C)Cc1ccc(F)cc1,-13.3%,i,3.4%,0.8%,i,i
O=C(N/N=C/c1ccc(F)cc1)c1cc(-c2ccccn2)nc2ccccc12,1.5%,i,-8.0%,-2.3%,i,i
CC1(C)CC(=O)C2=C(C1)OC(N)=C(C#N)C21C(=O)N2CCCc3cccc1c32 (configuration not stated),-2.5%,i,0.0%,12.1%,i,i
Cc1ccc(NC(=O)CSc2nc(-c3ccco3)cc(C(F)(F)F)n2)cc1C,-2.5%,4.11µM*,2.51µM*,10µM*,i,4.11µM*!
COc1ccccc1NC(=O)N(Cc1ccco1)Cc1cc2ccc(C)c(C)c2[nH]c1=O,u,5.8µM*,2.59µM*,3.66µM*,u,5.8µM*
Oc1cccc(-c2csc(C(O)(c3ccccc3)C(F)(F)F)n2)c1 (configuration not stated),13.0%,i,-16.7%,u,i,i
COc1ccc(C)cc1NC(=O)CN(C)S(=O)(=O)c1cccs1,-2.1%,u,0.1%[9.24 µM],-1.2%,i,i
CCCN1C2CCCC1CC(NC(=S)Nc1cccc(C)c1C)C2 (configuration not stated),x,i,-7.7%,-13.3%,i,i
CC(=Nc1ccccc1)C1=C(O)C(CC(C)C)NC1=O (configuration not stated),7.8%,23.1µM*,11.0%,12.5%,i,i
CC(C)C(=O)N1CCN(c2ccc(NC(=O)c3ccc([N+](=O)[O-])o3)cc2Cl)CC1,u,u,u,7.31µM*,i,u
Cc1ccc(S(=O)(=O)N2CCOCC2)cc1NC(=O)COC(=O)c1ccc(Cl)s1,3.3%,i,10.8%,0.9%,i,i
C=CS(=O)(=O)c1ccc(Oc2ccc(S(=O)(=O)C=C)cc2)cc1,8.91µM*,u,u,-4.1%,5.01µM*,u
Cc1ccc(Sc2c(C=O)c3ccccc3n2C)cc1,-15.9%,u,u,u,i,23.1µM*
